These results are taken from PubChem BioAssay (Tox21).

Each structure is given as a SMILES string. Inconclusive results are not listed. The source made the active and inactive calls. Unless noted, calls follow the shape of the dose curve; as a rule, active = well fitted curve in the direction sought with a large enough effect in the repeat runs; inconclusive = weak or mixed curves; inactive = no such curve, though single readings can be large; an effect the other way counts as inactive or inconclusive.

The nature of assay [1]: qHTS assay to identify small molecule agonists of the androgen receptor (AR) signaling pathway in the presence of an antagonist - cell viability counter screen (AID 1259379). Also: nearly all actives have a fitted effect of over 25% in size. Also: potency is read from the fitted curve at half-maximal effect. The gist of the method:
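Each compound was tested at 15 concentrations on MDA-kb2 cells in the presence of 3.0uM nilutamide. Viability was measured by CellTiter-Fluor fluorescence after a 16 hr incubation at 37C in a CO2-free atmosphere.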

Assay [2] can be described thus: qHTS assay to identify small molecule agonists of the estrogen receptor beta (ER-beta) signaling pathway - cell viability counter screen (AID 1259380). Also: nearly all actives have a fitted effect of over 30% in size. Also: potency is read from the fitted curve at half-maximal effect. In a few lines: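 Compounds dissolved in DMSO were pin-transferred onto ER-beta-UAS-bla HEK293T cells that had settled 6 hr, and exposure ran 16 hr at 37C. Following the reporter read, CellTiter-Glo luminescence after 30 min at room temperature indicated cytotoxicity.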

Assay [3] is described as follows: qHTS assay to identify small molecule antagonists of the estrogen receptor beta (ER-beta) signaling pathway - cell viability counter screen (AID 1259382).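 Also: HEK293T cells carrying ER-beta-UAS-bla reporter stimulated with estradiol; series mostly up to about 92 µM; nearly all actives have a fitted effect of over 55% in size.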 The gist of the method: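 CellTiter-Glo ATP luminescence measured after the LiveBLAzer read in the same wells; ER-beta-UAS-bla HEK293T cells, 16 hr compound treatment with 1nM 17-beta-estradiol agonist at 37C, 5% CO2.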

Assay [4] in a line: qHTS assay to identify small molecule agonists or antagonists of the thyroid stimulating hormone receptor (TSHR) signaling pathway - wild type cell line counter screen (AID 1259384; calls by dose curve). In a few lines:
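Wild-type HEK293 cells were plated 18 h at 37 C/5% CO2, pin-dosed with compound plus Ro20-1724 medium, held 30 min at room temperature, then given cAMP-d2 and anti-cAMP-cryptate; fluorescence was read after 1 h. Fifteen concentrations, triplicate.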

Assay [5] has as its target Thyrotropin receptor (Homo sapiens) (UniProt P16473). Nature of the assay: qHTS assay to identify small molecule antagonists of the thyroid stimulating hormone receptor (TSHR) signaling pathway (AID 1259385; calls by dose curve; also: nearly all actives have a fitted effect of over 20% in size). The gist of the method: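 TSHR-HEK293 cells were plated and held 18 h at 37C/5% CO2, then given compound plus Ro20-1724 and stimulated with TSH at 1.5 ng/mL final. After 30 min at room temperature, cAMP was detected with cAMP-d2/anti-cAMP-cryptate (1 h) by fluorescence.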

A short description of assay [6]: qHTS assay to identify small molecule agonists of the estrogen receptor alpha (ER-alpha) signaling pathway in the presence of an antagonist - cell viability counter screen (AID 1259386).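 Also: series mostly up to about 92 µM; cells exposed to compounds for 22 h at 37 °C before the viability read; nearly all actives have a fitted effect of over 30% in size.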 The gist of the method:
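Using estrogen-depleted VM7Luc4E2 cells, the 15-concentration compound series was applied together with 10.0nM ICI-182,780 and incubated 22hr at 37C/5% CO2. Cell viability was then scored by CellTiter-Fluor.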

Assay [7] has as its target Progesterone receptor (Homo sapiens) (UniProt P06401). The assay can be described thus: qHTS assay to identify small molecule agonists of the progesterone receptor (PR) signaling pathway (AID 1346784; calls by dose curve; also: nearly all actives have a fitted effect of over 30% in size; also: potency is read from the fitted curve at half-maximal effect). In a few lines:
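Fluorescence from LiveBLAzer B/G FRET substrate cleavage (2 hr, RT) reported PR activation in PR-UAS-bla HEK 293T cells treated 16 hr at 37C/5% CO2 with compounds; medium contained 2% charcoal-stripped FBS.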

The target is the same in assay [8]. The assay can be described thus: qHTS assay to identify small molecule antagonists of the progesterone receptor (PR) signaling pathway (AID 1346795; active = well fitted inhibition curve with a large enough effect in the signal ratio in the repeat runs, not every such curve was filed as active; the % refers to the signal ratio; also: potency is read from the fitted curve at half-maximal effect). The gist of the method:
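Fluorescence intensity measured 2 hr after adding beta-lactamase FRET substrate to PR-UAS-bla HEK293T cells that had been co-treated 16 hr with compound and 1 nM R5020 (final concentration) in 2% charcoal-stripped FBS.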

Assay [9] in a line: qHTS assay to identify small molecule antagonists of the progesterone receptor (PR) signaling pathway - cell viability counter screen (AID 1346798). Also: nearly all actives have a fitted effect of over 50% in size. Also: potency is read from the fitted curve at half-maximal effect. In a few lines:
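CellTiter-Glo luminescence; PR-UAS-bla HEK293T, 3,000 cells/well; compound + R5020, 16 hr, 37C/5% CO2; 30 min RT before read.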

The nature of assay [10]: qHTS assay to identify small molecule agonists of the progesterone receptor (PR) signaling pathway - cell viability counter screen (AID 1346799; calls by dose curve; also: nearly all actives have a fitted effect of over 45% in size; also: potency is read from the fitted curve at half-maximal effect). The gist of the method: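 In parallel with the beta-lactamase readout, cytotoxicity toward PR-UAS-bla HEK293T cells was measured by CellTiter-Glo luminescence following 16 hr compound incubation in 2% charcoal-stripped FBS medium.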

Assay [11] is described as follows: qHTS assay to identify small molecule antagonists of the TGF-beta/Smad signaling pathway - cell viability counter screen (AID 1346824). Also: nearly all actives have a fitted effect of over 50% in size. In a few lines: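 SBE-bla HEK 293T cells were plated overnight at 37 C, then given compounds in DMSO plus TGF-beta1 (added as 0.25 ng/mL solution) for 5 hr. After the bla read, CellTiter-Glo was added to the same wells and luminescence read after 30 min at room temperature.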

A short description of assay [12]: qHTS assay to identify small molecule agonists of the TGF-beta/Smad signaling pathway - cell viability counter screen (AID 1346829). Also: top concentration of the series differs between compounds; nearly all actives have a fitted effect of over 45% in size. The gist of the method:
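Here the cytotoxicity of library compounds is measured in SBE-bla HEK 293T cells treated for 5 hr, using CellTiter-Glo added to wells already read for the beta-lactamase reporter.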

The nature of assay [13]: qHTS assay to identify small molecule agonists of the TGF-beta/Smad signaling pathway (AID 1346859; active = well fitted activation curve with a large enough effect in the signal ratio in the repeat runs, not every such curve was filed as active; the % refers to the signal ratio; also: series mostly up to about 77 µM). In a few lines: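 After overnight seeding, SBE-bla HEK 293T cells are dosed with compounds in DMSO and kept 5 hr at 37 C, 5% CO2. LiveBLAzer-type FRET substrate is then applied for 2 hr at room temperature.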
Assay [14] concerns the target Thyrotropin-releasing hormone receptor (Homo sapiens) (UniProt P34981). Nature of the assay: qHTS assay to identify small molecule agonists of the thyrotropin-releasing hormone receptor (TRHR) signaling pathway (AID 1346891; calls by dose curve;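 also: HEK293 cells expressing TRHR with calcium dye readout; series mostly up to about 58 µM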). The gist of the method: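 Compounds were tested as agonists at 15 concentrations, in triplicate, on TRHR-Hek293 cells; calcium-sensitive dye fluorescence was recorded for 3 min following addition.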

Assay [15] in a line: Human pregnane X receptor (PXR) small molecule agonists, qHTS cell viability counter screen (AID 1346977). Also: nearly all actives have a fitted effect of over 50% in size. Also: potency is read from the fitted curve at half-maximal effect. The gist of the method: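 Viability counter screen: CellTiter-Fluor signal in PXR-Luc HepG2 cells, 24hr compound exposure, 37C, 5% CO2.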
The nature of assay [16]: Caspase-3/7 induction in HepG2 cells by small molecules, qHTS assay (AID 1346978). Also: nearly all actives have a fitted effect of over 15% in size. The gist of the method: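 Wild-type HepG2 cells (2,000/well) were settled 5 h at 37 C, 5% CO2, then exposed to compounds in DMSO for 17 h. Caspase-3/7 activity was read by luminescence 30 min after adding Caspase-Glo 3/7 reagent at room temperature.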
The target in assay [17] is Androgen receptor (Homo sapiens) (UniProt P10275). Nature of the assay: qHTS assay to identify small molecule agonists of the androgen receptor (AR) signaling pathway in the presence of an antagonist (AID 1259381; calls by dose curve; also: nearly all actives have a fitted effect of over 15% in size; also: potency is read from the fitted curve at half-maximal effect). In a few lines: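 Plated MDA-kb2 cells (3,000/well) were pre-incubated 5hr, given nilutamide (3.0uM final) or buffer, then dosed with compounds in DMSO at 15 concentrations. Luciferase activity was quantified by luminescence after 16hr at 37C.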

For assay [18], the target named is Estrogen receptor (Homo sapiens) (UniProt P03372). The assay can be described thus: qHTS assay to identify small molecule agonists of the estrogen receptor alpha (ER-alpha) signaling pathway in the presence of an antagonist (AID 1259383; calls by dose curve; also: nearly all actives have a fitted effect of over 15% in size; also: potency is read from the fitted curve at half-maximal effect; as to activation: top concentration of the series differs between compounds). In a few lines: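 Luminescent ERE-luciferase reporter, VM7Luc4E2 cells (endogenous ER-alpha); 10.0nM ICI-182,780 final; 15-point compound titration; 22hr at 37C; ONE-Glo, 30min RT.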

Assay [19] concerns the target Thyrotropin-releasing hormone receptor (Homo sapiens) (UniProt P34981). The assay can be described thus: qHTS assay to identify small molecule antagonists of the thyrotropin-releasing hormone receptor (TRHR) signaling pathway (AID 1346877; active = well fitted inhibition curve with a large enough effect in the repeat runs, not every such curve was filed as active; also: series mostly up to about 51 µM). In a few lines:
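Calcium signal in dye-loaded TRHR/HEK293 cells; compounds added 5 min before TRH (1 nM final); fluorescence monitored 3 min at 1 s steps.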

Estrogen receptor (Homo sapiens), sequence (P03372 whole entry, looked up): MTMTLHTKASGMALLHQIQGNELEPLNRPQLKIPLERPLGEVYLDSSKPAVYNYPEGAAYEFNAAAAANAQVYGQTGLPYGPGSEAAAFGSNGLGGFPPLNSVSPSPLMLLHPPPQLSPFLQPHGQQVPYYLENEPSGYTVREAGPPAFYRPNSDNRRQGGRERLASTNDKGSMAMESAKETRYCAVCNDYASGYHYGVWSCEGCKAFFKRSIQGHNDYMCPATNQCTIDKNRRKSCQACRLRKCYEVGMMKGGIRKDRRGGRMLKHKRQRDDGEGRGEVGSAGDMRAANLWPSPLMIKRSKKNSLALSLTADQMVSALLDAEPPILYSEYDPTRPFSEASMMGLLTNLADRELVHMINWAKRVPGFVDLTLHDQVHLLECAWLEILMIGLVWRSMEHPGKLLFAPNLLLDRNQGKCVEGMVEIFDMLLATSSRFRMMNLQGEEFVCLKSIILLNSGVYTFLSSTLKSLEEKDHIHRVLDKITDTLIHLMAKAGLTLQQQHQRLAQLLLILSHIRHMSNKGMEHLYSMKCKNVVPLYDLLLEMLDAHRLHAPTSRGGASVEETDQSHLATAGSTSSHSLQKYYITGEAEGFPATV
Thyrotropin receptor (Homo sapiens), sequence (P16473 whole entry, looked up): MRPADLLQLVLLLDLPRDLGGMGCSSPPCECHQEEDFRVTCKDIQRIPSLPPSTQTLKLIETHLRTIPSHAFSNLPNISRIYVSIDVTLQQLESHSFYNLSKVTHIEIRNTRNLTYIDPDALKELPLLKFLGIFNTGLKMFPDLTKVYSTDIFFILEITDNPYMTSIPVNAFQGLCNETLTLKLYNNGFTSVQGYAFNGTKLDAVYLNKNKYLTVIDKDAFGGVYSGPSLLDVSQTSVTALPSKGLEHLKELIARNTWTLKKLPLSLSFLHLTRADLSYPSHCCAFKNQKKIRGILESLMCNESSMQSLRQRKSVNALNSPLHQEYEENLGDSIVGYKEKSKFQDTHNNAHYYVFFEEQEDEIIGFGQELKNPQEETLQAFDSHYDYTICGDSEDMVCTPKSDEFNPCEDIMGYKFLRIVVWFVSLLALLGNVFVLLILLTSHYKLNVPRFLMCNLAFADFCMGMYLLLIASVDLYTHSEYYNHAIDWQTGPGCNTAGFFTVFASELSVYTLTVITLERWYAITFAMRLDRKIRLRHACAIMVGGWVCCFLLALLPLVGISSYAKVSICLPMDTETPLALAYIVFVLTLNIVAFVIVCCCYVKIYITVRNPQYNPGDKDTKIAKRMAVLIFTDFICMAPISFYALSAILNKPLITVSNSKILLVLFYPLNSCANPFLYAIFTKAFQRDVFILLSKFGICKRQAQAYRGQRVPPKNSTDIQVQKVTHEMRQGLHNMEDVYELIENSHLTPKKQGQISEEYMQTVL
Progesterone receptor (Homo sapiens), sequence (P06401 whole entry, looked up): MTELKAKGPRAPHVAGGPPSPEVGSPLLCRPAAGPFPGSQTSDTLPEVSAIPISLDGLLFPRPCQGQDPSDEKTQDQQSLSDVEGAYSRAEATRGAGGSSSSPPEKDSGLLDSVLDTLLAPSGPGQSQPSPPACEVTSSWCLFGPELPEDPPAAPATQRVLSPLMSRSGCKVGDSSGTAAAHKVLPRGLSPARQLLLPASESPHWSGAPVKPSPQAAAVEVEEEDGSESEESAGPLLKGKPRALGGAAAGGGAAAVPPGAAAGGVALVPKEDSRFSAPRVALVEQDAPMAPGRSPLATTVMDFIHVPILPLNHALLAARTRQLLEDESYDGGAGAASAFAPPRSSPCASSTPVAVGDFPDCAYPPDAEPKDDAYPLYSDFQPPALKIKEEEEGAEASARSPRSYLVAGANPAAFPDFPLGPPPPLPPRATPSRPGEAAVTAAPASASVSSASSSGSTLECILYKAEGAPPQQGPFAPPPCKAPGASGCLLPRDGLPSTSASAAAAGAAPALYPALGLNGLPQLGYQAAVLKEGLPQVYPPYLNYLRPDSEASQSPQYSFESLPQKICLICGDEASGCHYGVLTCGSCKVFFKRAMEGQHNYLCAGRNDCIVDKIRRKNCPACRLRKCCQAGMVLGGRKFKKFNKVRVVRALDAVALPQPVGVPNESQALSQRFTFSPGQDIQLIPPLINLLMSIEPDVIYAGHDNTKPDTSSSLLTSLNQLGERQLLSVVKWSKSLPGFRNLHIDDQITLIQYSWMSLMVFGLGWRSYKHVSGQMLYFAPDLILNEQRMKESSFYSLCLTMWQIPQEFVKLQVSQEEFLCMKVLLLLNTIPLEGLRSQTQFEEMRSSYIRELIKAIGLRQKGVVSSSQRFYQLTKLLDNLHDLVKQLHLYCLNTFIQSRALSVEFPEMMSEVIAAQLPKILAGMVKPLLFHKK
Androgen receptor (Homo sapiens), sequence (P10275 whole entry, looked up): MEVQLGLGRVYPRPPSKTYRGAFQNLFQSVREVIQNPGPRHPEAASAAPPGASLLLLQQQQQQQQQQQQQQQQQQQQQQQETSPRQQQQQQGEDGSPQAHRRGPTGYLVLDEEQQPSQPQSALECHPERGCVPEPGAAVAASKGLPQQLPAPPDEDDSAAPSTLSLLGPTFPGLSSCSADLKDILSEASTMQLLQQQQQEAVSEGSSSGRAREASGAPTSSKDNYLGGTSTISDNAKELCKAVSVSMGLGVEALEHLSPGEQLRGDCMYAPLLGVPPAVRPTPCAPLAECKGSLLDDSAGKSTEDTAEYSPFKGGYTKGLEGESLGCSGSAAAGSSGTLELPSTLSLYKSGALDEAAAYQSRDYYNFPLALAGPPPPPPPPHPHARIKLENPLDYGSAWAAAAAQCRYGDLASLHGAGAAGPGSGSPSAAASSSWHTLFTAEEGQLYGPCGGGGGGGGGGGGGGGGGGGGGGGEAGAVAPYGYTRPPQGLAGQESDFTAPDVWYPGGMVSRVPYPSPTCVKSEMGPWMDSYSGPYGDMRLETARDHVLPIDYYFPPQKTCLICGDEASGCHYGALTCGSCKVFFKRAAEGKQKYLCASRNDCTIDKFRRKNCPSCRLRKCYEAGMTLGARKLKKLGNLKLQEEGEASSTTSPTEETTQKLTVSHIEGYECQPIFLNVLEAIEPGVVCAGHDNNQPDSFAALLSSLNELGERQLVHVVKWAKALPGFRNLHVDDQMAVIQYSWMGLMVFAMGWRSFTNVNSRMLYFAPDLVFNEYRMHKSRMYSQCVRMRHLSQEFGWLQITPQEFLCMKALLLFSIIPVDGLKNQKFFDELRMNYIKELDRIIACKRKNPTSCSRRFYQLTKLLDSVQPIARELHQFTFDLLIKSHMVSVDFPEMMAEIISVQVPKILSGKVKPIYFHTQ
Thyrotropin-releasing hormone receptor (Homo sapiens), sequence (P34981 whole entry, looked up): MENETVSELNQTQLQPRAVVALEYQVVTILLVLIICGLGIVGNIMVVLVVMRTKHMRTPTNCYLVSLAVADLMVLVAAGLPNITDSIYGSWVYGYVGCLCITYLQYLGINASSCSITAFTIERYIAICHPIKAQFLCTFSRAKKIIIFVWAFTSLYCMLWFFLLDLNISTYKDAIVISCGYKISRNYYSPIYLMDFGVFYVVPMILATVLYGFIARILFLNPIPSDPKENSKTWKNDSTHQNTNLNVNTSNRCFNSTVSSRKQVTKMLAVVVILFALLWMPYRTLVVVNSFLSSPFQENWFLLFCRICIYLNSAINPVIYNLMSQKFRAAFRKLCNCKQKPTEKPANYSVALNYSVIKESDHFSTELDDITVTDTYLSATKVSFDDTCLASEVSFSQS

For the molecule `C=CCOC(N)=O`, the Potency entry in assay [1], in [2], in assay [3], in assay [5], in assay [6] and in [7] was “inactive” in each case. The Potency entry in assay [8], in assay [9], in assay [10], in assay [11], in [12] and in assay [14] was “inactive” each time. Also, the Potency result in assay [15] and in [16] was “inactive” throughout. Also, the result in assay [4] and in [13] was inactive.
Consider `CCOC(=O)C1(c2ccccc2)CCN(CCC(C#N)(c2ccccc2)c2ccccc2)CC1`, for which the Potency entry in assay [1], in assay [17], in assay [3], in assay [18], in assay [5] and in assay [6] was “inactive” each time. Moreover, the Potency result in assay [7], in assay [9], in assay [10], in assay [11], in assay [12] and in assay [19] was “inactive” each time. The Potency result in assay [14], in assay [15] and in assay [16] was “inactive” throughout. For the same molecule, the outcome in assay [4] and in [13] was inactive.
On to `CC(C)Oc1cccc(NC(=O)c2ccccc2C(F)(F)F)c1`, for which the Potency result in [1], in assay [18], in [6], in assay [12], in assay [19] and in assay [14] was “inactive” throughout. The Potency entry in [15] and in [16] was “inactive” each time. In addition, the figures for the Potency in assay [2] and in assay [7] were 17.2 µM (active) and 1.22 µM (active), respectively. For the same molecule, the call in assay [4] was inactive.
As for `Nc1ccccc1C(=O)Oc1ccc2ccccc2c1`, the Potency result in assay [1], in assay [17], in assay [3], in [5], in [6] and in assay [7] was “inactive” throughout. Moreover, the Potency result in assay [9], in [10], in assay [11], in assay [12], in assay [14] and in assay [15] was “inactive” each time. The Potency entry in assay [16] was “inactive”. The Potency is 2.17 µM (active) in assay [18] and 30.6 µM (active) in assay [8]. For the same molecule, the result in assay [4] and in assay [13] was inactive.
Regarding `CCCSP(=O)(OCC)SCCC`, the Potency result in assay [1], in [5], in [6], in assay [7], in assay [9] and in assay [11] was “inactive” throughout. Also, the Potency entry in [12], in assay [19], in [14], in assay [15] and in assay [16] was “inactive” each time. The Potency in assay [17] is 50.3 µM (active). Besides, the result in [4] and in [13] was inactive.
For the molecule `CC(C)CCCCCOC(=O)c1ccccc1C(=O)OCCCCCC(C)C`, the Potency result in [1], in assay [3], in assay [18], in assay [5], in assay [6] and in assay [7] was “inactive” in each case. Further, the Potency result in [8], in [9], in [10], in [11], in [12] and in assay [19] was “inactive” in each case. The Potency result in [14] and in assay [16] was “inactive” throughout. Further, the outcome in [4] and in assay [13] was inactive.
Consider `O=C(CCl)C(Cl)Cl`, for which the Potency was 27.6 µM (active) in [1]; 9.78 µM (active) in assay [2]; 43.7 µM (active) in assay [9]; 27.6 µM (active) in assay [10]; 15.5 µM (active) in [15]. The Potency entry in [18], in assay [5], in [11], in assay [12], in assay [19] and in [14] was “inactive” in each case. The Potency result in [16] is “inactive”. The outcome in assay [4] and in assay [13] was inactive.
